Screens: PubChem, National Center for Advancing Translational Sciences (NCATS)
HP1b chromo inh: inhibitors of HP1-beta chromodomain binding to methylated histone tails. 390,000 tested, 0.56% active. AlphaScreen HP1-beta / biotin-H3K9me3 peptide binding. P83916. Potency, µM (doses to about 114 µM), for inactives: at the highest dose activity change, negative = inhibition, actives largely listed as inhibitors; further: nearly all actives have a fitted effect of over 70% in size
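Compound inhibition of the preformed complex between 50 nM HP1-beta and 50 nM biotinylated H3K9me3 peptide was read by AlphaScreen. Buffer was PBS pH 7.4 with 0.01% Tween-20. Incubations ran 30 min at room temperature, with 10 ug/mL donor/acceptor beads.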
G9a inh: G9a (human) methyltransferase inhibition | Q96KQ7 | G9a H3K9 monomethylation, AlphaScreen, 2 h | Potency, µM (series often up to 102 µM), for inactives: at the highest dose activity, negative = inhibition, most hits filed as inhibitors | 350,000 tested, 8.8% active | AID 504332; further: on the % scale 0 is the no-effect control and ±100 the full control effect; nearly all actives have a fitted effect of over 75% in size
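Quantitative HTS format: methyltransferase activity on a biotin-tagged H3K9 peptide is measured by AlphaScreen, using a rabbit anti-monomethyl-H3K9 antibody with streptavidin donor and anti-IgG acceptor beads. Final levels are 20 nM enzyme, 500 nM peptide, 20 uM SAM; 2 h RT.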
Sfp PPTase inh: blocks B. subtilis Sfp PPTase activity | Potency, µM, for the others: largest response in the series, negative = inhibition, most hits filed as inhibitors | 310,000 tested, 3.5% active | Q9F4F7 | Biochemical Sfp PPTase activity, qHTS;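 further: the enzyme is Sfp with the accession as filed and its product quenches rhodamine fluorescence; 0% = enzyme reaction without inhibitor and -100% = no enzyme wells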
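Buffer: 50 mM Hepes-Na pH 7.6, 10 mM MgCl2, 0.01% Nonidet P-40, 0.01% BSA. Enzyme 15 nM, pre-exposed to compound 15 min; substrates then added and fluorescence change tracked over 30 min.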
JMJD2A Tudor inh: JMJD2A Tudor domain (human) inhibition; AID 504339; Potency, µM (doses to about 114 µM), for inactives: at the top dose activity change, negative = inhibition, usual class: inhibitors; AlphaScreen JMJD2A-Tudor / H3K4me3 peptide binding; O75164; 390,000 tested, 4.4% active; further: on the % scale 0 is the no-effect control and ±100 the full control effect; nearly all actives have a fitted effect of over 50% in size
Target sequence (O75164 whole entry, looked up, the tested form may be a part): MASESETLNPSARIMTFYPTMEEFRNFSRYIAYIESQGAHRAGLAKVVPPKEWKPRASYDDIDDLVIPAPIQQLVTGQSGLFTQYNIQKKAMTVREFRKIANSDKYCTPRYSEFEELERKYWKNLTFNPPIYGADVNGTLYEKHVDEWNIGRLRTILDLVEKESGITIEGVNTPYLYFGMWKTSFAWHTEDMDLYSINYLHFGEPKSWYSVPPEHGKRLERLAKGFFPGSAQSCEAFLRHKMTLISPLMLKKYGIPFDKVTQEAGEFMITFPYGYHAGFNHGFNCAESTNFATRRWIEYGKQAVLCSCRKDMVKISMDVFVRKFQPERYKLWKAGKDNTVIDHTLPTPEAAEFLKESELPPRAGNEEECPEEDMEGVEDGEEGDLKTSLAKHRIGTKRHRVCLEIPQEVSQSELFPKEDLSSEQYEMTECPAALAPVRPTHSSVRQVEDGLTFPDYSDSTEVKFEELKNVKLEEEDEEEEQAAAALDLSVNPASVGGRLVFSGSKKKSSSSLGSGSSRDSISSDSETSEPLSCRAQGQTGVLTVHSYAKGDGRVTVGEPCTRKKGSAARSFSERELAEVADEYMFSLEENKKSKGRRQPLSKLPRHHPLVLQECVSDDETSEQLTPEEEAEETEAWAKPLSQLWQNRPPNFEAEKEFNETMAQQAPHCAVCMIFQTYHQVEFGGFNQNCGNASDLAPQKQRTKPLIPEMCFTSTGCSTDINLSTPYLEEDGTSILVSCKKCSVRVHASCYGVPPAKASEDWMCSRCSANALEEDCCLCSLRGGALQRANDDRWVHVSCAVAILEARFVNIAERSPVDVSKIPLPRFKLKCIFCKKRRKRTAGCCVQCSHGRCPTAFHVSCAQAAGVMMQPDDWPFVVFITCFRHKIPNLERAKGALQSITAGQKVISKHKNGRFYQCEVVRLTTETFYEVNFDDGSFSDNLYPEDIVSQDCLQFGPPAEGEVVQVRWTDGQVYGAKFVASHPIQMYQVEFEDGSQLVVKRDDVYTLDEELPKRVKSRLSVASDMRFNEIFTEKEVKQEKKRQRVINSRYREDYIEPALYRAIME
L3MBTL1 inh: L3MBTL1 (human) inhibition. Q9Y468. AlphaScreen L3MBTL1–H3K9me1 peptide binding. Potency, µM (top dose mostly 57.1 µM), for the others: at the highest dose activity, negative = inhibition, most hits filed as inhibitors. 230,000 tested, 0.66% active. AID 485360; further: on the % scale 0 is the no-effect control and ±100 the full control effect; nearly all actives have a fitted effect of over 60% in size
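Read-out is AlphaScreen signal from streptavidin donor and nickel chelate acceptor beads (10 ug/mL final each) bridging L3MBTL1 (50 nM) and biotinylated K9-monomethylated H3(1-15) peptide (75 nM), after 30 min compound exposure at room temperature.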
BAZ2B inh: blocks human BAZ2B; Potency, µM (top dose mostly 114 µM), inactives show at the highest dose activity change, negative = inhibition, usual class: inhibitors; 360,000 tested, 4.4% active; AlphaScreen BAZ2B-H3K14Ac peptide displacement; AID 504333; further: on the % scale 0 is the no-effect control and ±100 the full control effect; nearly all actives have a fitted effect of over 60% in size
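Inhibition is scored as reduced AlphaScreen emission. The BAZ2B/b-H3(5-23)K14Ac complex (50 nM each) in PBS pH 7.4, 0.01% Tween-20 meets compound (up to 110 uM) for 30 min at RT before bead addition.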
Active calls of the source: *; ? = inconclusive; / = no result shown; [ ] = dose if it differs, or a comment. A selection: hits, their analogues and other compounds. The true share with any hit is near 12%. The call rests on the fitted dose curve; in most records, active means well fitted curve in the direction sought with a large enough effect; inconclusive means small, poorly fitted or top-dose-only effect, or another doubt; inactive means no such curve, though single readings can be large; an effect the other way counts as inactive or inconclusive. Potency means the concentration at half of the fitted maximal effect.

SMILES | HP1b chromo inh | G9a inh | Sfp PPTase inh | JMJD2A Tudor inh | L3MBTL1 inh | BAZ2B inh
O=C1/C(=C/c2ccccc2O)SC(=S)N1Cc1cccnc1 | 2% | ? | 50µM* | -23% | 7% | 6%
CCN(C(=O)c1cc2c(Cl)nc3ccccc3c2s1)c1cccc(Cl)c1 | 27% | -1%[59 µM] | / | -6% | / | -4%
CC(=O)NC1CCCN(O)C(=O)/C=C(\C)CCOC(=O)C(NC(C)=O)CCCN(O)C(=O)/C=C(\C)CCOC(=O)C(NC(C)=O)CCCN(O)C(=O)/C=C(\C)CCOC1=O (configuration not stated) | 78% | -107%[59 µM] | 56µM* | 1% | 26% | -22%
COc1ccc2c(c1)O[C@@H](c1ccc3c(c1)OCO3)[C@H](O)C2=O | / | / | -4% | / | / | /
COc1cc(S(=O)(=O)n2ccnc2C(C)C)ccc1Br | 14% | -1%[59 µM] | / | -10% | / | -12%
N#Cc1ccccc1OCC(=O)OCC(=O)c1ccc2c(c1)NC(=O)CO2 | 32% | 50µM* | 7% | 3% | 6% | 6%
Cc1ccc(C)c(CN2C(=O)c3ccccc3S(=O)(=O)c3ccc(C(=O)N(C)C4CCCCC4)cc32)c1 | 37% | ? | / | -14% | / | -25%
O=c1ccc2ccccc2[nH]1 | / | / | -30% | / | / | /
CCc1cc2c(=O)n(CCCOC)c(SCC(=O)Nc3oc(C)c4c(C)n[nH]c(=O)c34)nc2s1 | 30% | 56µM* | / | -10% | 10% | 5%
O=[N+]([O-])c1cccc(S(=O)(=O)Nc2nc3ccccc3nc2Nc2cccc(S(=O)(=O)N3CCCCC3)c2)c1 | -11% | 40µM* | -29% | 45µM* | -9% | ?
O=C(CSc1nnnn1-c1ccc(F)cc1)NNC(=O)c1ccco1 | 55% | 8% | 14% | -5% | / | -37%
COCCN1C(=O)N[C@@H](c2cccc(C(F)(F)F)c2)C(C(C)=O)=C1C | / | / | -1% | / | / | /
COC(=O)c1cc(C(=O)Nc2nnc(CC(C)(C)C)s2)cc([N+](=O)[O-])c1 | ? | 45µM* | ? | -27% | 8% | -8%
COc1ccc(-c2ccc(CCC(=O)O)n2CC(=O)Nc2cccc(C(F)(F)F)c2)cc1 | 2% | -51%[59 µM] | / | -31% | / | ?
COCCCNCCCOc1ccc(Cl)cc1C(C)(C)C | -27% | ? | ? | 28µM* | 3% | 1%
Cc1ccc(-n2cc(CNCCN3CCOC3=O)c(-c3ccc(F)cc3)n2)cc1 | -5% | -1% | ? | -31% | -18% | -24%
Cc1ccc(-n2nc3c(c2NC(=O)/C=C\c2ccc4c(c2)OCO4)CSC3)c(C)c1 | 16% | -7% | -5% | -34% | -8% | -12%
CC1c2cccc(O)c2C(O)=C2C(=O)[C@]3(O)C(O)=C(C(N)=O)C(=O)C(N(C)C)C3C(O)C21 (some centres not stated) | / | ? | -5% | / | / | /
COc1ccc2sc(-c3ccccc3OC)c(C#CCCO)c2c1 | 42% | -3%[0.501 µM] | / | -33% | -5% | 79µM*
COc1ccccc1CNC(=O)c1cc2c(-c3ccc(Cl)cc3)nn(C)c2s1 | 41% | -17%[59 µM] | / | -14% | / | /
CCOC(=O)C1=C(C)N(CCCCCC(=O)O)C(=O)NC1c1ccccc1Cl (configuration not stated) | 34% | 56µM* | ? | -18% | -14% | ?
OC1OC[C@H](O)[C@H](O)[C@H]1O (some centres not stated) | / | / | 15% | / | / | /
Cn1c2c(c3cnc4cc(Cl)ccc4c31)CN(Cc1ccc(Cl)cc1)CC2 | 11%[57 µM] | / | / | -15%[57.1 µM] | / | /
CCOc1ccccc1-c1nnc2n1N=C(c1cc(OC)cc(OC)c1)CS2 | / | / | ? | -22% | / | /
Cc1cccc2sc(N(Cc3cccnc3)C(=O)Cc3ccccc3)nc12 | 12% | 0%[59 µM] | / | -6% | / | 2%
SMILES | HP1b chromo inh | G9a inh | Sfp PPTase inh | JMJD2A Tudor inh | L3MBTL1 inh | BAZ2B inh
COc1ccc(N/N=C(\C#N)C(N)=O)cc1 | -14% | 8.9µM* | 1% | -34% | -1% | -5%
O=C(Nc1ccc(SC(F)F)cc1)c1cc(-c2ccc3c(c2)OCCO3)on1 | 5% | 0%[59 µM] | / | -12% | / | -9%
CCN(Cc1ccncc1)C(=S)NCc1ccccc1 | 7% | 50µM* | -6% | -2% | 1% | -2%
Cc1ccc(/C=N/n2c(-c3ccncc3)n[nH]c2=S)cc1 | 7% | 1.4µM* | ? | 2.2µM* | -3% | -32%
Cc1ccc(-n2nc3c(c2NC(=O)c2ccco2)CS(=O)C3)c(C)c1 (configuration not stated) | 23% | 14µM* | / | -15% | 3% | 9%
O=C(c1cc(COc2ccc3ncccc3c2)on1)N1CCCC1 | 14% | 10% | 9% | -9% | / | 0%
O=C(CNc1ccc(Cl)c(C(F)(F)F)c1)N1CCN(S(=O)(=O)c2ccccc2)CC1 | -33% | / | / | 79µM* | / | /
N#Cc1nc(Cc2ccccc2)oc1N1CCC(Cc2ccccc2)CC1 | ? | ? | -7% | -34% | ? | ?
COc1ccc(CN2C(=O)/C(=C/c3ccncc3)SC2=S)cc1 | ? | 28µM* | ? | 50µM* | ? | 8.9µM*
COC(=O)c1ccc(-n2c(C)cc(C(=O)CCl)c2C)cc1 | 7% | ? | -42% | -29% | / | ?
CCCCCCCCC1=NCCc2c1[nH]c1ccccc21 | 22% | 45µM* | 56µM* | 22µM* | / | ?
COc1cnc(-c2ccccn2)nc1Sc1ccc(F)cc1 | 13% | -3% | -5% | ? | ? | 28µM*
Cc1cc(OCC(=O)OCC(=O)N(C)c2c(N)n(Cc3ccccc3)c(=O)[nH]c2=O)ccc1Cl | 44% | 6.3µM* | / | -12% | 4% | -4%
CCN1C(C(=O)c2ccccc2)=C(OC(=O)COc2ccccc2)c2ccccc2S1(=O)=O | 2% | 13µM* | / | 35µM* | / | ?
Cc1ccc(C2C(C#N)=C(N)Oc3c2sc2ccccc32)o1 (configuration not stated) | / | 16µM* | 56µM* | / | -9% | ?
Cc1ccc(NS(=O)(=O)c2cc3c(cc2F)NC(=O)CC3)cc1Cl | / | / | / | -24% | / | /
CCCCOc1ccc(S(=O)(=O)n2nc(C)c(S(=O)(=O)N3CCCCCC3)c2C)cc1 | 25%[57 µM] | -37%[59 µM] | / | -12% | / | -3%
